SARS PLP yeast = inhibitors of SARS-CoV papain-like protease in yeast | 330,000 tested, 0.19% active | S. cerevisiae expressing SARS-CoV PLpro, growth rescue | Potency, µM (doses to about 32.9 µM), for the others: at the highest dose activity, positive = growth rescue, usual class: activators | AID 485353; calls by dose curve; also: 0% is about no effect; nearly all actives have a fitted effect of over 55% in size
AmpC no deterg = inhibitors of E. coli AmpC beta-lactamase without detergent | 330,000 tested, 0.52% active | Potency, µM (series often up to 57.1 µM), without a hit: at the top dose activity change, negative = inhibition, actives largely listed as inhibitors | P00811 | AmpC nitrocefin hydrolysis, absorbance 480 nm, 0.0001% Triton;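 also: plate controls were no compound for no effect and no enzyme for full effect; nearly all actives have a fitted effect of over 20% in size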
Target sequence (P00811 whole entry, looked up): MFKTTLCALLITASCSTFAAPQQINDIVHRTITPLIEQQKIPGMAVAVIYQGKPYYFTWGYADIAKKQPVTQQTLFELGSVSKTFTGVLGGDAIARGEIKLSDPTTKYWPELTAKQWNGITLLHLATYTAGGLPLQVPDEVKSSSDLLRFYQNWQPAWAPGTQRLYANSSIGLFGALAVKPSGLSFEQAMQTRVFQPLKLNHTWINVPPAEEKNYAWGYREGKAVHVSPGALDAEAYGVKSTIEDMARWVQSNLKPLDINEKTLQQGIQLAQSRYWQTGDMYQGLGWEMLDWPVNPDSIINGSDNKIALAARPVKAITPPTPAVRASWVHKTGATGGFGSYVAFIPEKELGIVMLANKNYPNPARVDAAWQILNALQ
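AmpC (5.3 nM in the dispensed reagent) in 20 mM phosphate pH 7.0 with 0.01% (detergent screen) or 0.0001% Triton X-100 was preincubated with compounds for 15 min at room temperature. Nitrocefin was then added from an 800 uM solution, and hydrolysis was followed at 480 nm.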
AmpC detergent = AmpC beta-lactamase inhibition with detergent present. P00811. Potency, µM (series often up to 114 µM), for inactives: top-dose activity change, negative = inhibition, actives largely listed as inhibitors. AID 485294. AmpC hydrolysis of nitrocefin, absorbance 480 nm, 0.01% Triton. 370,000 tested, 0.041% active;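 also: 0% = no-compound wells and -100% = no-enzyme wells; nearly all actives have a fitted effect of over 25% in size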
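20 mM phosphate pH 7.0 + 0.01% (detergent screen) or 0.0001% Triton X-100; 5.3 nM AmpC reagent; cpd preinc 15 min RT; nitrocefin (800 uM stock) to start; A480 q20 s × 4 min; Activity was normalised to no-enzyme and no-compound control wells.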
Pf growth 48h = P. falciparum growth inhibition at 48 hours (one generation); P. falciparum luciferase growth in erythrocytes, 48 h; 310,000 tested, 5.9% active; Potency, µM (top dose mostly 28.7 µM), for inactives: top-dose activity change, negative = inhibition, actives largely listed as inhibitors; also: % is scaled to controls: 0 for no effect and ±100 for the full control effect
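Firefly luciferase activity from engineered P. falciparum reports growth; inhibitors lower the luminescent signal. Cultures contained 2% hematocrit erythrocytes at 0.1% final parasitemia.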
Pf growth 96h = P. falciparum growth inhibition at 96 hours; Potency, µM (highest dose often 28.7 µM), for the others: top-dose activity change, negative = inhibition, hits mostly inhibitors; AID 504834; P. falciparum luciferase reporter growth, 96 h; 320,000 tested, 6.9% active; also: % is scaled to controls: 0 for no effect and ±100 for the full control effect
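Two parasite generations (96 h, 37 C, 5% CO2) of compound exposure in infected erythrocytes (0.05% parasitemia, 2% hematocrit). Luciferase-reporter P. falciparum; decreased luminescence indicates inhibited growth, aimed at apicoplast-acting delayed death.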
Sm TGR inh = blocks Schistosoma mansoni thioredoxin glutathione reductase. purified TGR, DTNB reduction, TNB absorbance 405 nm. Q962Y6. AID 485364. Potency, µM (series often up to 114 µM), for the others: at the top dose activity change, negative = inhibition, usual class: inhibitors. 360,000 tested, 3% active; also: % is scaled to controls: 0 for no effect and ±100 for the full control effect; nearly all actives have a fitted effect of over 60% in size
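Kinetic colorimetric format: TGR-catalysed, NADPH-driven DTNB reduction monitored via TNB absorbance. Enzyme dispensed at 20 nM; compound exposure 15 min at room temperature before reaction start.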
Starred values were filed as active, the others as inactive; ? = inconclusive; / = no result given; [ ] = remark or other dose. This is a sample that favours compounds with a hit; in the whole collection about 12% have one here. Unless noted, calls follow the shape of the dose curve; as a rule, active = well fitted curve in the direction sought with a large enough effect; inconclusive = small, poorly fitted or top-dose-only effect, or another doubt; inactive = no such curve, though single readings can be large; an effect the other way counts as inactive or inconclusive. Potency is read from the fitted curve at half-maximal effect.

SMILES | SARS PLP yeast | AmpC no deterg | AmpC detergent | Pf growth 48h | Pf growth 96h | Sm TGR inh
O=[N+]([O-])c1cc(-c2nc(-c3ccncc3)no2)ccc1NCc1ccccc1 | / | / | 20% | / | / | 5%
CCOc1ccc(NC(=O)Cn2c(C)cc3ccccc3c2=O)cc1 | / | / | 4% | / | / | 13%
CC(C)(C)c1ccc(C(=O)CCCN2CCC(OC(c3ccccc3)c3ccccc3)CC2)cc1 | / | / | / | 9.5µM* | 7.6µM* | /
COc1ccc(CNC(=O)CN2C(=O)NC3(CCCCCC3)C2=O)cc1OC | 1% | -12% | 4% | 0% | 0% | -9%
CCCCn1c(/C=C/c2ccco2)nc2ccccc21 | -16% | -23% | 3% | 39% | ? | 10µM*
CC(=O)c1ccc(NC(=O)CC2Nc3cccc4cccc(c34)NC2=O)cc1 (stereo unspecified) | 0% | 16µM* | ? | ? | ? | 18µM*
Cc1ccc(C(=O)c2cn(CC(=O)Nc3ccc(C(C)C)cc3)c3nc(C)ccc3c2=O)cc1 | / | / | 18% | / | / | -1%
OC(CNCc1ccccc1F)COc1cccc2ccccc12 (stereo unspecified) | -5% | 27% | -10% | ? | ? | 1%
Cc1cn([C@@H](CCCCNC(=O)OC(C)(C)C)C(=O)NCCCCCCCCCCC(=O)N2CCN(C(=O)OC(C)(C)C)CC2)nn1 | 0% | 210% | -3% | 2.6µM* | 5.2µM* | -7%
C=CCNC(=O)c1c(CSc2ccccc2)noc1C(=O)NCc1ccccc1 | -1% | -29% | -1% | ? | ? | 8%
Cc1c([N+](=O)[O-])c2ccc(O)cc2n1-c1ccccc1 | 0% | -21% | -1% | -5% | ? | -14%
O=C(CN1C(=O)NC2(CCCCCCC2)C1=O)NCc1ccc2c(c1)OCO2 | 4% | -5% | 1% | / | ? | 0%
COc1ccc(C(=O)c2c(C)c3ccccc3n2CC(O)CNC(C)C)cc1 (stereo unspecified) | 0% | 78% | ? | 12µM* | ? | -2%
O=C(CSc1ccc(-c2ccco2)nn1)NCCc1ccccc1 | -3% | -13% | 5% | -7% | -14% | 11µM*
Cc1c(NC(=O)CNCc2ccc3c(c2)OCO3)c(=O)n(-c2ccccc2)n1C | 0% | -17% | ? | 4% | 54% | 0%
COc1ccc(CCNC(=O)C23CN(Cc4ccccc4)CC2C(c2cccc([N+](=O)[O-])c2)=NO3)cc1 (stereo unspecified) | -1% | -8% | 3% | ? | ? | -3%
CCC(Nc1ccc(-c2nc(-c3ccccn3)no2)cc1[N+](=O)[O-])c1ccccc1 (stereo unspecified) | / | / | -3% | / | / | 0%
CC(/C=N/NC(=O)Cc1cccn1C)=C\c1ccco1 | 18% | ? | -1% | 17% | 48% | 25µM*
CCCNC(=O)COC(=O)/C=C/c1ccc(C)o1 | 1% | -12%[11.4 µM] | ? | 12% | 31% | 40µM*
O=C(O)CCCNc1cc(N2CCC3(CC2)OCCO3)c2noc3c2c1C(=O)c1ccccc1-3 | -3% | 140% | -14% | ? | -24% | 8.9µM*
COc1ccc(C(=O)Nc2ccc(-c3ccc(C)o3)cc2)cc1S(=O)(=O)N1CCOCC1 | 11% | 53% | 6% | ? | / | 50µM*
COc1ccccc1OCC(=O)Nc1cc(Cl)ccc1N1CCCCC1 | 2% | -21% | 7% | 10µM* | ? | -3%
COC(=O)c1ccccc1NC(=O)COC(=O)C1CCCCC1 | -2% | 1% | 10% | -9% | 10% | 10%
CNc1sc(C(=O)c2cccs2)c(N)c1-c1nc2ccccc2s1 | -2% | -34% | -14% | -19% | -14% | 2%
CN(CC(=O)NC1CCCCCC1)S(=O)(=O)c1ccc2c(c1)n(C)c(=O)c(=O)n2C | 1% | -11% | -7% | / | ? | -11%
SMILES | SARS PLP yeast | AmpC no deterg | AmpC detergent | Pf growth 48h | Pf growth 96h | Sm TGR inh
COc1ccccc1-c1nnc2sc(C3CCCCC3)nn12 | -3% | -8% | -20% | 10µM* | 20% | -2%
O=c1oc2ccccc2cc1-c1nc2c(s1)CCc1ccccc1-2 | 1% | ? | -16% | ? | 10% | ?
COc1cc(N)c(Cl)cc1C(=O)OCC(=O)Nc1cccnc1Cl | -1% | 35µM* | ? | 2% | 25% | -4%
CCN(CC)S(=O)(=O)c1cc(NC(=O)CN2CCN(c3ccccn3)CC2)ccc1C | 0% | 170% | 10% | ? | ? | 18%
CCOc1ccc(/C=N/Nc2nc(N3CCCC3)nc(N3CCCC3)n2)cc1OC | -1% | 120% | -10% | 10µM* | ? | -2%
CCCOc1ccccc1NC(=O)/C=C/C(N)=O | -37% | -5% | -5% | / | 8% | 3.2µM*
CCOC(=O)c1c(CN2CCN(CCO)CC2)n(C)c2cc(Br)c(OC)cc12 | 1% | 173% | ? | 10µM* | 36% | -20%
CC(=O)N(C)Cc1ccc(C(=O)CSc2nnc(C3CC3)n2C2CC2)cc1 | 1% | -3% | 4% | 7% | ? | -3%
CCCSc1ncc(Cl)c(C(=O)NCc2ccc(OC)cc2)n1 | / | / | 9% | / | / | 9%
N#Cc1cccc(C(c2nnnn2C2CCCC2)N2CCC(Cc3ccccc3)CC2)c1 (stereo unspecified) | -15% | -17% | ? | 5.2µM* | -18% | -1%
O=C(c1ccoc1)N1CCC2(CC1)Oc1ccc(F)cc1C(=O)C21CC(c2ccccc2)=NO1 (stereo unspecified) | -8% | 107% | -12% | ? | 12µM* | ?
COc1ccc(S(=O)(=O)N2CCCCCC2)cc1NC(=O)Cc1cc(OC)c(OC)c(OC)c1 | 16% | 94% | -11% | ? | 3.7µM* | 6%
CC(C)(C)n1nc2c(c1NC(=O)Cc1ccccc1)CS(=O)(=O)C2 | -4% | 1% | ? | 9% | 0% | 8%
COc1ccc(-c2csc3ncnc(N4CCN(c5ccccc5OC)CC4)c23)cc1 | -5% | 88% | -12% | 5.9µM* | ? | 12%
Cc1ccc(NC(=O)CN(C)S(=O)(=O)c2ccc3[nH]c(=O)oc3c2)c(C)c1 | 0% | -27% | 0% | 2% | ? | 1%
CCN[C@@H](C)Cc1cccc(C(F)(F)F)c1 | 0% | -1% | / | / | / | /
Cc1cc(NC(=O)COC(=O)C2CCN(S(=O)(=O)c3ccccc3)CC2)c([N+](=O)[O-])cc1C | ? | -14% | -2% | 9% | 20% | -3%
CCN(CC)S(=O)(=O)c1ccc(S(=O)(=O)Nc2cc3c(cc2C(C)=O)OCO3)cc1 | 12% | -4% | -14% | ? | 12µM* | -11%
